KCC2 mod = modulates chloride dependent transport by human KCC2; Q9H2X9; KCC2 cells, thallium flux FluoZin-2 fluorescence; B-score of Tl+ flux slope (higher = more flux/activation; lower = inhibition) at 10 µM; hit rate 2.2% among 190,000;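 active means thallium flux slope and its plate-corrected score both differing from the plate sample mean at a set confidence after two filtering rounds, in either direction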;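 further: slope of fluorescence scaled to starting intensity during 10 to 20 s after thallium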
ROMK primary = modulators of human ROMK potassium channel; AID 1918; P48048; Tet-inducible ROMK, thallium flux fluorescence; actives lie on both sides; hit rate 2% among 130,000; B-score at 10 µM;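 active means signal ratio slope over the read window, or its plate-corrected B-score, at least 3 SD from the plate mean, either direction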;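 further: B-score of the F/F0 ratio slope over 7 to 12 s after thallium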
L major viab = Leishmania major promastigote growth inhibition; Leishmania major promastigotes, resazurin fluorescence viability; inhibition, % at 10 µM; hit rate 9% among 200,000; AID 1063; in the data active means inhibition above about 50%;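 further: promastigotes grown with compound for 44 hours at 28 °C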
WT yeast gro inh = growth inhibition of WT yeast, mitochondrial fusion screen; mitochondrial fusion phenotypic screen, WT strain; inhibition, % at 10 µM; hit rate 2.1% among 190,000; AID 1362; in the data active means inhibition above about 58%; tested in S. cerevisiae
INS promoter inh = TRM-6 insulin promoter activity inhibition. TRM-6 cells (human fetal islet line), insulin promoter-eGFP reporter, imaging; reporter expression induced with tamoxifen. inhibition, % at 2 µM. hit rate 0.9% among 130,000. AID 1273;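 active means inhibition above the mean plus 3 SD, with well images judged a real hit on visual review, cut at about 60% in these data, passing the limit was not always enough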
Ins promoter up = MIN6 insulin promoter up-regulation. MIN6 insulin promoter-GFP reporter, high-content imaging; hits give high values. z-score at 5 µM. hit rate 0.3% among 190,000;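 active means z-score above 3 at 5 µM with at least 500 cells counted in the well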
An asterisk follows results filed as active; i = inactive; . = no result shown. An excerpt weighted towards active compounds, which were near 12% of everything screened.

SMILES | KCC2 mod | ROMK primary | L major viab | WT yeast gro inh | INS promoter inh | Ins promoter up
NC(=O)C1(c2ccccc2)CCOCC1 | 0.43 | . | -5 | 11 | 15 | 1.2
CCS(=O)(=O)N1CCCC(C(=O)NCCN2CCC(Cc3ccccc3)CC2)C1 (stereo not drawn) | . | -0.7 | 90* | 3 | -31 | 0.15
O=S(=O)(NCc1ccccc1)c1cccc2cccnc12 | -0.72 | -0.17 | 64* | -1 | -41 | 0.12
Cc1ccc(CNC(=O)CCC(=O)Nc2nnc(C3CCCCC3)s2)cc1 | 0.86 | . | . | . | . | 0.54
CCOC(=O)C1CCCN(CC(=O)NC2=Nc3ccccc3N=C(C)C2c2ccccc2)C1 (stereo not drawn) | 0.046 | -2.1* | 38 | 10 | -69 | -0.21
CCN(c1ccccc1)S(=O)(=O)c1ccc(C(=O)Nc2nnc(C3CC3)o2)cc1 | -0.079 | 0.67 | 94* | 2 | 78* | -3.1

Assay outcomes from PubChem.
